Results reported in PubChem BioAssay AID463082 (The Scripps Research Institute Molecular Screening Center, 2010).
Hit rate of the full screen: of about 330,000 compounds, about 4,900 (1.5%) were called active. The entries come from a sample that favours actives as a whole. Values without a mark were called inactive.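 How the source made its calls: active means inhibition above the mean inhibition across the screen plus 3 SD (cut at about 25% in these data); inactive means the rest.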

target: Platelet-activating factor acetylhydrolase (Homo sapiens) (UniProt Q13093); test: pPAFAH enzyme inhibitors, primary screen, biochemical, fluorescence polarization, human (AID 463082); conditions: recombinant pPAFAH, FP-rhodamine probe fluorescence polarization; at 3.39 µM; hits give high values;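 further: inhibitors block binding of the rhodamine activity-based probe so polarization drops; 0% = enzyme with DMSO and 100% = wells lacking pPAFAH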
Sequence (Q13093 whole entry, looked up): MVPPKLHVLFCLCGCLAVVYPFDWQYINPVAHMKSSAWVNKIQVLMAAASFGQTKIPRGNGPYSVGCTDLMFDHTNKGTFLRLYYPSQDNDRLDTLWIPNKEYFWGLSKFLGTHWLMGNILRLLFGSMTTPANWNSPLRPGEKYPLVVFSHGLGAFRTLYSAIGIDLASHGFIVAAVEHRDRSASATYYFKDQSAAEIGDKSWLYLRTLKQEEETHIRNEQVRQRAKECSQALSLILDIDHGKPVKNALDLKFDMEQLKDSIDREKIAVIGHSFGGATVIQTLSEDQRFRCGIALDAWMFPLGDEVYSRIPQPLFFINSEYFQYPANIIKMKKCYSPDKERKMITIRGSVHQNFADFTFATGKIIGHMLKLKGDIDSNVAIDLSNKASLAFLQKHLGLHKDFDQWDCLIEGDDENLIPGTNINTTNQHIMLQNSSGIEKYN

First: CCN1CCN(C(=O)CCN2C(=O)c3ccccc3C2=O)CC1
Second: CCN1CCN(C(=O)C2CCN(S(=O)(=O)c3cc(Cl)ccc3Cl)CC2)CC1
The inhibition of the first is lower: -1.23% for the first, 3.87% for the second.

Compared with CCCCOc1ccc(N(CC(=O)NCC2CCCO2)C(=O)CCC(=O)Nc2cc(C)ccn2)cc1 (stereo not drawn), CCOc1ccc(C(C(=O)NCCOC)N(CCOC)C(=O)CCC(=O)Nc2ccccn2)cc1 (stereo not drawn) is lower in inhibition: 10.7% for the first, 5.87% for the second.

Compared with COc1ccccc1C(=O)Nc1ccc(Nc2ccccc2)cc1, O=C(COC(=O)c1ccccc1Br)Nc1nnc(-c2ccccc2)o1 is higher in inhibition: 2.35% for the first, 4.87% for the second.

First: CCC(=O)Nc1nnc(S(=O)(=O)N(CC(C)C)c2ccccc2)s1
Second: CC(=O)Nc1cccc(C(=O)OCC(=O)Nc2nnc(-c3ccccc3)o2)c1
The inhibition of the first is lower: 3.99% for the first, 5.98% for the second.

Compared with O=C(Nc1cc(C(F)(F)F)ccc1Cl)c1cc2nc3c(c(C(F)(F)F)n2n1)CCCC3, O=C(O)c1cc2c(cc1NC(=O)c1c(F)cccc1Cl)OCCCO2 is lower in inhibition: 8.15% for the first, -0.94% for the second.

Compared with Cc1cc(/C=C2\SC(=Nc3ccc(N4CCOCC4)cc3)N(C)C2=O)c(C)n1-c1cccnc1, Cc1cc(C)n(C(=O)c2ccc(C)c(S(=O)(=O)N3CCOCC3)c2)n1 is lower in inhibition: 2.99% for the first, 2.24% for the second.

Going from CN=C1S/C(=C\c2c(OC)cc(OC)cc2OC)C(=O)N1C to COc1ccc(CNC(=O)/C(C#N)=C/c2cccc(OC)c2OC)cc1, the inhibition falls from -0.42% to -1.57%.

First: Cc1nc2ccccc2c(=O)n1-c1ccc(F)c(NC(=O)c2cccs2)c1
Second: CCc1ccc(N2CC(O)=C(c3nc4ccccc4c(=O)[nH]3)C2=N)cc1
The inhibition of the first is higher: -0.28% for the first, -1.78% for the second.

First: O=C(NC1CCCC1)c1cc(-c2ccccc2)on1
Second: CC(C)n1cnc2c(NCc3ccccc3)cc(OCC3CCN(C)CC3)cc21
The inhibition of the first is lower: 8.25% for the first, 11.1% for the second.

Going from COCCNC(=O)/C(C#N)=C/c1cccc(OCc2ccccc2)c1 to O=C(COc1ccccc1)N1CCN=C1SCc1cccc(F)c1, the inhibition rises from 2.65% to 4.42%.

Compared with Cc1cccc(C)c1N1CCN(S(=O)(=O)N2CCCCC2)CC1, CN1CCN(c2ccc(S(=O)(=O)N3CCCCC3)cc2NC(=O)Cc2ccccc2F)CC1 is lower in inhibition: 0.66% for the first, -3.62% for the second.

Compared with O=C1COc2ccc(C(=O)COC(=O)c3cccnc3Cl)cc2N1, CC(CC(=O)Nc1ccc(F)cc1F)S(=O)(=O)c1ccc2c(c1)NC(=O)CO2 (stereo not drawn) is lower in inhibition: 3.48% for the first, 0.8% for the second.

First: Cc1cc(=O)oc2c1ccc1ccccc12
Second: Cc1cc(O)c(Sc2ccccc2)c(=O)o1
The inhibition of the first is lower: 1.01% for the first, 3.25% for the second.

First: O=C1CCC([N+](=O)[O-])C(c2ccccc2Br)N1 (stereo not drawn)
Second: CCc1ccc(CN2C(=O)c3ccccc3C2C(=O)NCC2CCCO2)cc1 (stereo not drawn)
The inhibition of the first is lower: 2.25% for the first, 7.1% for the second.

Compared with CN(CC(=O)Nc1ccc(OC(F)(F)F)cc1)C(=O)C1CCC1, CS(=O)(=O)N1CCCC(C(=O)Nc2ccccc2C(F)(F)F)C1 (stereo not drawn) is lower in inhibition: 2.02% for the first, -1.76% for the second.

Going from CCc1cc2c(=O)c(-c3nc4ccccc4n3C)c(CCCC(=O)O)oc2cc1OC(=O)C(C)(C)C to CCCCNC(=O)CCn1c(=O)c2ccccc2n(Cc2cc(C)ccc2C)c1=O, the inhibition falls from 3.51% to 1.95%.

First: COc1ccc(-n2nnnc2-c2nc3ccccc3s2)cc1
Second: COc1ccc(NCc2nnc(SCc3ccccc3)n2-c2ccc(OC)cc2)cc1
The inhibition of the first is lower: -4.42% for the first, 2.01% for the second.

First: C=CCC[C@H](Cc1ccc(F)cc1)C(=O)OC[C@@H](NC(=O)[C@@H](CC=C)CC(=O)N[C@H](CO)Cc1ccccc1)C(C)(C)C
Second: C=CC[C@@H](CC(=O)N[C@@H](CO)Cc1ccccc1)C(=O)NCCOC(=O)[C@@H](CC=C)CC(=O)OC(C)(C)C
The inhibition of the first is higher: 4.14% for the first, 1.4% for the second.

Going from Cc1cc(NC(=O)CSC2=NS(=O)(=O)c3cc(Cl)ccc3N2)no1 to Cc1ccc(C)c(S(=O)(=O)Nc2cc(C)on2)c1, the inhibition rises from -4.37% to -1.93%.

Compared with O=C(COc1ccc(S(=O)(=O)NCc2ccccc2)cc1)N1CCOCC1, CC(NS(=O)(=O)c1ccc(OCC(=O)N2CCCC2)cc1)c1ccccc1 (stereo not drawn) is higher in inhibition: 4.78% for the first, 14.5% for the second.

Compared with Cc1ccc(S(=O)(=O)N(CC(=O)Nc2cccnc2)c2ccc(Br)cc2)cc1, CN(CC(=O)NCC(c1ccccc1)N1CCCC1)S(=O)(=O)c1ccc(Cl)cc1 (stereo not drawn) is lower in inhibition: 3.28% for the first, -2.68% for the second.

First: COc1cccc(CNC(=O)CCC2CCCN(C(=O)c3ccoc3C)C2)c1 (stereo not drawn)
Second: COc1cccc(C(=O)N2CCCC(CCC(=O)NCc3ccc(F)c(F)c3)C2)c1 (stereo not drawn)
The inhibition of the first is higher: 5.56% for the first, 1.9% for the second.

Compared with COc1ccc(S(=O)(=O)Nc2cccc3c2O[C@H](CN(C)S(=O)(=O)c2ccc(OC)cc2)[C@@H](C)CN([C@H](C)CO)C3=O)cc1, COc1ccc(OC)c(NC(=O)C2CCCN2S(=O)(=O)c2cccc3nsnc23)c1 (stereo not drawn) is lower in inhibition: 3.76% for the first, 1.9% for the second.

Going from OCCC1CN(Cc2cccc(O)c2)CCN1CCc1ccccc1 (stereo not drawn) to CC1c2nc3ccccc3n2C(CC(=O)NCCCN2CCOCC2)C(=O)N1Cc1ccccc1 (stereo not drawn), the inhibition rises from -5.11% to 3.44%.

Compared with CCN(CC)S(=O)(=O)c1ccc(N2CCOCC2)c(NC(=O)C(C)Oc2ccc(F)cc2)c1 (stereo not drawn), CC1Cc2ccccc2N1S(=O)(=O)c1cccc(C(=O)OCC(=O)N2CCOCC2)c1 (stereo not drawn) is lower in inhibition: 10.3% for the first, 8.16% for the second.

Compared with CCn1c(N)c(Br)c(=O)[nH]c1=O, CCOC(=O)C1CCN(Cc2coc3ccc(Cl)cc3c2=O)CC1 is lower in inhibition: 0.06% for the first, -3.13% for the second.

Compared with O=S(=O)(c1ccc(Cl)cc1)c1nc(-c2ccco2)oc1N1CCCCC1, O=C(Nc1cccn(Cc2c(Cl)cccc2Cl)c1=O)c1ccc(Cl)cc1 is lower in inhibition: -3.3% for the first, -3.34% for the second.

First: O=C(CSC1=Nc2ccccc2C2=NC(CC(=O)NCc3ccco3)C(=O)N12)NCc1ccco1 (stereo not drawn)
Second: CCC(C)NC(=O)CSC1=Nc2ccccc2C2=NC(CCC(=O)NCc3ccco3)C(=O)N12 (stereo not drawn)
The inhibition of the first is higher: 5.99% for the first, 2.48% for the second.

Going from CC(=O)Nc1ccc(OCCC[n+]2cccc(C(=O)[O-])c2)cc1 to O=C(OCC1OC(Oc2ccc(O)cc2)C(O)C(O)C1O)c1ccccc1 (stereo not drawn), the inhibition rises from -0.37% to 3.51%.

First: CCCCNC(=O)C1CCC(=O)N1CCc1ccccc1 (stereo not drawn)
Second: O=C(COC(=O)c1ncc(Cl)c(Cl)c1Cl)NCc1ccccc1
The inhibition of the first is lower: 3.82% for the first, 14.3% for the second.

Compared with CCOc1ccc(OCC)c(-c2c(=O)n(OCc3ccc(Cl)cc3)c3ccccc3[n+]2[O-])c1, CC(=O)c1ccc(-c2ccc(Cn3c(C)nc4cc(N)c(C)nc43)cc2)cc1 is lower in inhibition: 5.98% for the first, 3.76% for the second.

First: N#CC1=C(N)Oc2c(ccc3cccnc23)C1c1ccncc1 (stereo not drawn)
Second: CN(CC(=O)Nc1c(Cl)cccc1Cl)C(=O)CC1OC(=O)c2ccccc21 (stereo not drawn)
The inhibition of the first is higher: 11.9% for the first, 1.34% for the second.

Compared with O=C(O)/C(=C/c1cccnc1)NC(=O)c1ccccc1, Cc1cc(-c2csc(N)n2)c(C)n1Cc1ccccc1 is higher in inhibition: -3.24% for the first, 12.4% for the second.

Compared with O=C(CN1C(=O)c2ccc([N+](=O)[O-])cc2C1=O)Nc1nnc(C2CC2)s1, O=C(CSc1ccc(-c2ccc(Br)cc2)nn1)NCC1CCCO1 (stereo not drawn) is higher in inhibition: 0.34% for the first, 3.46% for the second.

First: Cc1ccc(N=Cc2c(O)cc(C)oc2=O)c(C)c1
Second: CC(NS(=O)(=O)c1ccc(Br)cc1)C(=O)NCC1CCCO1 (stereo not drawn)
The inhibition of the first is lower: -5.2% for the first, 1.93% for the second.

With O=C(Cn1cc(C(F)(F)F)ccc1=O)Nc1ccc2c(c1)OCCO2 the inhibition was 0.39%.

CCCCOc1ccc(N(CC(=O)NC(C)C)C(=O)CCC(=O)Nc2ccccn2)cc1 was tested, and the inhibition was 28.3% (active).
For CN1C(=O)/C(=C/c2ccco2)SC1=Nc1cccc(C(=O)O)c1, the inhibition was 25.1% (active).
For N#C/C(=C\c1ccc(O)c(O)c1)C(=O)NCc1ccccc1, the inhibition was 28.2% (active).
O=[N+]([O-])C(=c1ccc2c(c1)N1C3=C(CCCC3)CC3CCCCC31N=2)[N+](=O)[O-] (stereo not drawn) was tested, and the inhibition was 33.6% (active).
With COc1ccccc1N1CC(O)=C(c2nc3ccccc3s2)C1=N the inhibition was 32.9% (active).
With O=C(COC(=O)c1ccc(Oc2ccccc2)cc1)Nc1nnc(-c2ccccc2)o1 the inhibition was 25% (active).
With O=C(COc1ccc(S(=O)(=O)NCCc2ccccc2)cc1)N1CCCC1 the inhibition was 26.8% (active).
In the case of COc1cccc(CNC(=O)CCC2CCCN(C(=O)c3ccc(F)c(Cl)c3)C2)c1 (stereo not drawn), the inhibition is reported as 42.8% (active).
CCN(CC)S(=O)(=O)c1ccc(N2CCN(C)CC2)c(NC(=O)Nc2ccccc2F)c1 was tested, and the inhibition was 33.1% (active).
CC(C)C1N=C2c3ccccc3N=C(SCC(=O)c3ccc(O)c(O)c3)N2C1=O (stereo not drawn) was tested, and the inhibition was 55.4% (active).
In the case of O=c1ccc2c(-c3ccccc3S(=O)(=O)O)c3ccc(O)c(O)c3oc-2c1O, the inhibition is reported as 70% (active).
For N#CC1=C(N)Oc2c(sc3ccccc23)C1c1ccco1 (stereo not drawn), the inhibition was 26.5% (active).
Cc1cc(O)c(C(=O)/C=C/c2c(F)c(F)c(F)c(F)c2F)c(=O)o1 was tested, and the inhibition was 27.7% (active).
In the case of O=C(OCC1O[C@@H](OC(=O)c2cc(O)c(O)c(O)c2)[C@@H](OC(=O)c2cc(O)c(O)c(O)c2)[C@@H](OC(=O)c2cc(O)c(O)c(O)c2)[C@@H]1OC(=O)c1cc(O)c(O)c(O)c1)c1cc(O)c(O)c(O)c1 (stereo partly drawn), the inhibition is reported as 73% (active).
In the case of Cc1cc2nc3c(=O)n(Cc4ccccc4)c(=O)[nH]c3nc2cc1N, the inhibition is reported as 59.1% (active).
In the case of Nc1nc(Br)c2ccccc2c1-c1ccc(F)cc1, the inhibition is reported as 29.3% (active).
In the case of OC(CNCC1CCCO1)Cn1c2ccc(Br)cc2c2cc(Br)ccc21 (stereo not drawn), the inhibition is reported as 60% (active).
